From PubChem
A3G deaminase = APOBEC3G (human) deaminase inhibition. Q9HC16. recombinant A3G, ssDNA deamination FAM/TAMRA fluorescence. inhibition, % at 20 µM. hit rate 0.28% among 330,000. AID 493012;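 active means inhibition of at least 40% at 20 µM, with no more than 30% in the related APOBEC3A deaminase screen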
Target sequence (Q9HC16 whole entry, looked up): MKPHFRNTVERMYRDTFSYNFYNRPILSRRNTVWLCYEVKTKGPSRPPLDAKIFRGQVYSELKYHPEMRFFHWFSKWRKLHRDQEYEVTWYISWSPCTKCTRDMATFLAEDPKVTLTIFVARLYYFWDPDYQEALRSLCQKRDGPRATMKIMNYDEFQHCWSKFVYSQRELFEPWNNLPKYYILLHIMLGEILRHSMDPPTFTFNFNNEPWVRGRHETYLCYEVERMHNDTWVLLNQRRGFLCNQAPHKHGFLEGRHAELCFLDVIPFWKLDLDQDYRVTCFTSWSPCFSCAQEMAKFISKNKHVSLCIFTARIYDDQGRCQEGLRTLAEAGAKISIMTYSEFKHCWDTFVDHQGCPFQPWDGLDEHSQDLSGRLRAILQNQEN
ADAM10 inh = ADAM10 inhibition, QFRET primary screen; O14672; recombinant ADAM10, EDANS/DABCYL FRET peptide cleavage, 3 h; inhibition, % at 7 µM; hit rate 0.62% among 370,000; AID 720582;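 active means inhibition above a per-campaign cutoff equal to the mean of compounds falling between control-based bounds plus 3 SD, cut at about 20% in these data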
CendR NRP1 mod = modulators of CendR peptide binding to human neuropilin-1; O14786; FAM-RPARPAR peptide binding to NRP-1, fluorescence polarization; inhibition, % at 25 µM; hit rate 0.85% among 360,000; AID 602438;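 active means inhibition or corrected inhibition above about 18%, plus a signal ratio from 0.5 to 1.5, limit read from the data, passing the limit was not always enough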
ADAM17 inh = inhibitors of human ADAM17; P78536; recombinant ADAM17, EDANS/DABCYL FRET peptide cleavage; inhibition, % at 6.95 µM; hit rate 0.83% among 370,000; AID 720648;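 active means inhibition above the mean of compounds lying between control limits plus 3 SD, set per campaign, cut at about 8.5% in these data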
APOBEC3A inh = human APOBEC3A DNA deaminase inhibition; P31941; recombinant A3A, FAM/TAMRA ssDNA deamination fluorescence; inhibition, % at 20 µM; hit rate 0.41% among 330,000;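 active means at least 40% inhibition at 20 µM here, with at most 30% in a related deaminase screen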
Target sequence (P31941 whole entry, looked up): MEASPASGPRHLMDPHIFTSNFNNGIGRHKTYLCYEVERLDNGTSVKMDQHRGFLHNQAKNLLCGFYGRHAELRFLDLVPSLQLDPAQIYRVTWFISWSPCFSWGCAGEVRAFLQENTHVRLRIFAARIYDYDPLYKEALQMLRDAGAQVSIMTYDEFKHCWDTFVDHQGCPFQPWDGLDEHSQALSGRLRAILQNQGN
Each line names hits and unclear results; the compound was inactive in the other large screens; ! = not confirmed by another sample. An excerpt weighted towards active compounds, which were near 2.4% of everything screened.

O=C(CSc1n[nH]c(=O)[nH]c1=O)Nc1ccc(Br)cc1Br	CendR NRP1 mod 31
COc1ccc(COC(=O)Oc2ccc(CNC(C)=O)cc2OC)c([N+](=O)[O-])c1	none
CN(Cc1cn(Cc2ccccc2)nn1)S(=O)(=O)c1ccc(F)cc1Br	none (no result: A3G deaminase, CendR NRP1 mod, APOBEC3A inh)
Cc1nc(SCC(=O)N2CCOCC2)c2c(=O)n(C)c(=O)n(CC(C)C)c2n1	CendR NRP1 mod 23.8
O=C(Cc1ccccc1)NCCc1cccc(Cl)c1	CendR NRP1 mod 26
COc1ccc(CNS(=O)(=O)c2cc3c(cc2Br)CC(C)N3C(C)=O)cc1 (stereo not given)	none (no result: A3G deaminase, CendR NRP1 mod, APOBEC3A inh)
COc1ccccc1OCCCN1CCC(C(O)(c2ccccc2)c2ccccc2)CC1	none (no result: A3G deaminase, APOBEC3A inh)
CNC(=O)C[C@@H]1CC[C@@H]2[C@H](COC[C@H](O)CN2S(=O)(=O)c2ccccc2Cl)O1	CendR NRP1 mod 32 (no result: A3G deaminase, APOBEC3A inh)
CCOc1ccc(CN2CCN(Cc3[nH]c4ccccc4c3C)CC2CCO)cc1 (stereo not given)	CendR NRP1 mod 38.3
COC(=O)c1cc2ccc(OC)c(OC)c2c(=O)s1	CendR NRP1 mod 27
CC(C)c1ccc(CNC(=O)CCc2ccccc2)cc1	none
COc1cccc(NC(=S)N(Cc2cccc(Br)c2)CC2CCC(C(=O)O)CC2)c1 (stereo not given)	CendR NRP1 mod 30.5
O=C(NCCn1cccn1)C1CCC(=O)N(CCc2cccc(F)c2)C1 (stereo not given)	CendR NRP1 mod 47.4
Cc1cc(C)cc(N2C(=O)CC(Sc3ncn[nH]3)C2=O)c1 (stereo not given)	A3G deaminase 41
Cc1cccc(OC(=O)c2ccc3c(=O)n4c(nc3c2)CCC4)c1	none (no result: A3G deaminase, APOBEC3A inh)
CCC1=C(OC(=O)N(CC)CC)N2C(=O)OC(=NCC3CC3)[C@]2(Cc2ccccc2)[C@H]2C1=CC[C@H]1C(=O)N(C)C(=O)[C@H]12	CendR NRP1 mod 26
Cc1cccc2cc(C#N)c(SCc3nnc(-c4ccccc4[N+](=O)[O-])o3)nc12	CendR NRP1 mod 32
N#CC1(c2ccccc2)CCCN1C(=O)c1ccccc1Cl (stereo not given)	CendR NRP1 mod 26.3
CN(C)c1ccc(C(=O)OCC(=O)Nc2ccc(S(N)(=O)=O)cc2)cc1	CendR NRP1 mod 39
CCC(=O)NCCCCNC(=O)CC	CendR NRP1 mod 33
Cn1cccc1Cc1nnc(SCC(=O)NC2CCCC2)n1-c1ccc(F)cc1	none
COC(=O)C1=C(CS(=O)(=O)c2cc(OC)ccc2OC)NC(=O)NC1c1ccc(O)c(OC)c1 (stereo not given)	CendR NRP1 mod 20
CC1=NN(c2ccccc2)C(=O)/C1=C\c1ccc(Br)s1	none
COc1ccc(CCNC(=O)C2CCC(C(C)(C)C)CC2)cc1OC (stereo not given)	CendR NRP1 mod 34
Cc1ccc(C)c(C(=O)Cn2ncc(Cl)c(Cl)c2=O)c1	CendR NRP1 mod 20
COc1ccc(-c2ccc(OC)c(OC)c2OC)c(OC)c1OC	CendR NRP1 mod 20 (no result: A3G deaminase, APOBEC3A inh)
O=C(NCc1ccccc1)N1CCN(Cc2nc3ccccc3c(=O)[nH]2)CC1	none (no result: A3G deaminase, CendR NRP1 mod, APOBEC3A inh)
COCCCNC(=O)C[C@H]1C[C@@]2(C(=O)OC)C(=C[C@H](C(C)C)O[C@@H]2C2CC2)N(Cc2cccc3ccccc23)C1=O	none (no result: A3G deaminase, CendR NRP1 mod, APOBEC3A inh)
O=C1[C@@H](C2CCCCC2)[C@@H]2c3ccccc3C=NN2[C@@H]2c3ccccc3C=NN12	none (no result: A3G deaminase, CendR NRP1 mod, APOBEC3A inh)
C[C@H]1CN([C@@H](C)CO)C(=O)c2cccc(NC(=O)Nc3ccc(C(F)(F)F)cc3)c2O[C@@H]1CN(C)S(=O)(=O)c1ccc(Cl)cc1	ADAM10 inh 24.1, ADAM17 inh 9.2
CN(C)CCCNc1c2c(nc3ccccc13)CCC2	none
CC(C)Cn1cnc2c(SCc3ccccc3F)nc(N)nc21	CendR NRP1 mod 26.1 (no result: A3G deaminase, APOBEC3A inh)
CCc1ccc(NC(=O)N(Cc2ccco2)C(C)c2cccs2)cc1 (stereo not given)	CendR NRP1 mod 31.6
CCN1C(=O)N[C@H]2C[C@@H](c3ccccc3)[C@@H](C)[C@@H](C(=O)N3CCCC3)C[C@H]21	none (no result: A3G deaminase, CendR NRP1 mod, APOBEC3A inh)
O=C(COc1ccccc1F)c1ccc(O)cc1O	none
CN1C=CC2=C(C#N)C(N)C(C#N)(C#N)[C@H](c3ccccc3)[C@H]2C1 (stereo not given in full)	CendR NRP1 mod 23.4
Cc1nnc(SCCOc2ccccc2)s1	CendR NRP1 mod 51
CCc1cc2c(nc1CC)CCCN2S(=O)(=O)c1ccc(C(F)(F)F)cc1	none (no result: A3G deaminase, CendR NRP1 mod, APOBEC3A inh)
Cc1ccc2[nH]c(O)c(N=Nc3ccccc3[N+](=O)[O-])c2c1	none (no result: A3G deaminase, APOBEC3A inh)
O=C(COC(=O)Cc1n[nH]c(=O)c2ccccc12)Nc1c(Br)cc([N+](=O)[O-])cc1Br	CendR NRP1 mod 24 (no result: A3G deaminase, APOBEC3A inh)
O=C(Nc1ccc(F)cc1)c1ccc(S(=O)(=O)N2CCOCC2)o1	CendR NRP1 mod 25
O=C1CN(S(=O)(=O)c2cc(Cl)ccc2Cl)c2ccccc2N1	CendR NRP1 mod 22
CCOc1ccc(/C=N/n2c(-c3n[nH]c4c3CCC4)n[nH]c2=S)cc1	none (no result: A3G deaminase, CendR NRP1 mod, APOBEC3A inh)
N/C(=N\OC(=O)c1cccs1)C1(c2ccc(Cl)cc2Cl)CC1	CendR NRP1 mod 36.7
CCOc1ccc(N(CC(=O)N2CCC(Cc3ccccc3)CC2)S(C)(=O)=O)cc1	CendR NRP1 mod 28.9
COc1ccc(N=Nc2c(C)n[nH]c2C)cc1	none
O=C(NCCCn1ccnc1)c1ccc(Cl)c(S(=O)(=O)N2CCOCC2)c1	CendR NRP1 mod 35
COc1ccc(NC(=O)c2cc(S(=O)(=O)Nc3ccc(OC)cc3)cs2)cc1	none
O=C(Nc1nc2ncccn2c1-c1ccc(C(F)(F)F)cc1)c1ccc(F)cc1	none (no result: A3G deaminase, CendR NRP1 mod, APOBEC3A inh)
C[C@@H](NC(=O)c1nc[nH]c1C(=O)NCC(=O)OC(C)(C)C)c1ccccc1	none
CC(=O)Nc1c2c3c(cccc3n(C)c1=O)C(=O)c1ccccc1-2	CendR NRP1 mod 53
O=c1nc2s/c(=C\c3ccc(-c4ccccc4[N+](=O)[O-])o3)c(=O)n2nc1-c1ccccc1	CendR NRP1 mod 35.7 (no result: A3G deaminase, APOBEC3A inh)
COC(=O)C1=C(C)N(C)C(=NCc2cccc(C(F)(F)F)c2)NC1c1ccccc1 (stereo not given)	none (no result: A3G deaminase, CendR NRP1 mod, APOBEC3A inh)
Cc1ccc(CNC(=O)C2CCC(=O)N(C3CC3)C2)cc1 (stereo not given)	CendR NRP1 mod 28
